HCMV antiviral: inhibitors of human cytomegalovirus | HFF cells, HCMV-luciferase reporter, 72 h; active compounds read low | activity change, negative = inhibition, % at 57.5 µM | actives 4.5% (n = 410,000) | AID 1259415; in the data active = activity change below about -60%; inconclusive = no clear call, values can overlap the other calls; inactive = above about -39%
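After 16 h attachment at 37C, HFF cells received test compound and HCMV-luciferase (1 PFU/cell); reporter luminescence read 72 h later, data normalized against buffer-only and known inhibitor Salinomycin.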
Sm TGR block: blocks Schistosoma mansoni thioredoxin glutathione reductase; actives 3% (n = 360,000); purified TGR, DTNB reduction, TNB absorbance 405 nm; Q962Y6; Potency, µM (titrated, usually from 114 µM), actives largely listed as inhibitors; also: nearly all actives have a fitted effect of over 60% in size
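First, TGR (20 nM dispensed) and NADPH were mixed with compound. Second, a 15 min room-temperature incubation followed. Third, further NADPH and then DTNB were added to start the reaction. Finally, TNB absorbance was monitored kinetically.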
Pf growth 48h: P. falciparum growth inhibition at 48 hours (one generation); P. falciparum luciferase growth in erythrocytes, 48 h; Potency, µM (top dose mostly 28.7 µM), actives largely listed as inhibitors; actives 5.9% (n = 310,000); AID 504832
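Luciferase-expressing parasites in RBCs, 2% Hct / 0.1% parasitemia final; RPMI 1640 + 0.5% Albumax; 37 C, 5% CO2, one generation; luminescence read-out, lower signal = inhibition.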
HCV inh: HCV inhibition. Huh7.5.1 HCVcc-Cre infection, luciferase reporter, 44 h. Potency, µM (highest dose often 41.8 µM), usual class: inhibitors. actives 3.4% (n = 340,000)
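Compounds are dispensed onto cells plated 4 h earlier at 1,000 per well, with HCVcc-Cre virus (about 0.5 moi) added next. Following 44 h of culture, luminescent signal is measured for 15 sec after 15 min with substrate at room temperature.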
Pf growth 96h: inhibits malaria parasite growth, 96 h | actives 6.9% (n = 320,000) | Potency, µM (top dose mostly 28.7 µM), most hits filed as inhibitors | AID 504834 | P. falciparum luciferase reporter growth, 96 h
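Infected RBCs, 2% Hct / 0.05% parasitemia final; luciferase-reporter P. falciparum; cpd 96 h, 37 C, 5% CO2; luciferase detection reagent; luminescence.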
SARS PLpro yeast: inhibitors of SARS-CoV papain-like protease in yeast; S. cerevisiae expressing SARS-CoV PLpro, growth rescue; AID 485353; Potency, µM (titrated, usually from 32.9 µM), usual class: activators; actives 0.19% (n = 330,000); calls by dose curve; also: nearly all actives have a fitted effect of over 55% in size
Of the large screens only hits and unclear results are named; the others gave an inactive call. Sampled rows, rich in hits. Any-hit rate of the full collection: about 15%. Unless noted, calls follow the shape of the dose curve; as a rule, active = well fitted curve in the direction sought with a large enough effect; inconclusive = small, poorly fitted or top-dose-only effect, or another doubt; inactive = no such curve, though single readings can be large; an effect the other way counts as inactive or inconclusive.

Clc1ccccc1CN1CCC(Cc2ccccc2)CC1	HCMV antiviral -101.0
Cc1sc2ncnc(SCC(=O)N3c4ccccc4Sc4ccc(Cl)cc43)c2c1C	none
CN(C)C(Cc1ccccc1)C(=O)c1c[nH]c2ccccc12 (stereo not drawn)	Pf growth 96h inconclusive (no result: Pf growth 48h)
CCOC(=O)c1c(S(=O)(=O)NCC(=O)Nc2cccc(C)c2)c(C)n(C)c1C	Pf growth 96h 4.15µM
O=C(/C=C/c1ccc(O)cc1)c1ccccc1	none
CCN(CC)S(=O)(=O)c1ccc(-c2nnc(SCc3nnc(-c4ccccc4)o3)o2)cc1	Pf growth 96h 3.7µM
O=c1cc(N2CCc3ccccc3C2)[nH]c(=O)n1-c1ccc(Br)cc1	Pf growth 96h 7.38µM
CC[C@]12C=CCN3CCC4(c5cc(Br)c(OC)cc5N(C)C4[C@@](O)(C(=O)OC)[C@@H]1OC(C)=O)C32 (stereo partly drawn)	Pf growth 48h inconclusive, Pf growth 96h inconclusive
CCOC(=O)C1CCN(Cc2c(O)ccc3ccccc23)CC1	Sm TGR block 3.5µM, Pf growth 48h inconclusive, Pf growth 96h 9.3µM
CCn1c(SCC(=O)Nc2cccc(S(=O)(=O)N(C)c3ccccc3)c2)nnc1C1CC1	Pf growth 48h inconclusive, Pf growth 96h inconclusive
COc1ccccc1CNC(=O)[C@H](C)N1C(=O)N2CCc3c([nH]c4ccccc34)[C@@]2(C)C1=O	HCV inh inconclusive, Pf growth 96h inconclusive
Cc1cc(C(=O)COC(=O)c2ccc3c(c2)NC(=O)CS3)c(C)n1CC1CCCO1 (stereo not drawn)	HCV inh inconclusive
O=C(CSc1nc2ccccc2[nH]1)NCc1ccco1	none
COc1ccccc1NC(=O)CSc1c2c(nc3ccccc13)CCC2	none
Cc1ccc(S(=O)(=O)N2CCOCC2)cc1NC(=O)COc1ccc2c(C)cc(=O)oc2c1	Pf growth 48h inconclusive, Pf growth 96h 9.3µM
O=C(O)CCC(=O)N1CCC(n2nnc3cc(C(F)(F)F)ccc32)CC1	Pf growth 48h 2.08µM
COc1cc2c(cc1OC)[C@@]13CCN4CC5=CCOC6CC(=O)N2C1[C@H]6[C@@H]5C[C@@H]43 (stereo partly drawn)	Pf growth 96h inconclusive (no result: HCMV antiviral, Sm TGR block, HCV inh, SARS PLpro yeast)
CCc1ccc(-c2cn3nc(C)c(C)nc3n2)cc1	HCMV antiviral -87
CCC(=O)N(Cc1cccs1)C1CCOC(C)(C)C1 (stereo not drawn)	Pf growth 48h inconclusive
Cc1ccc2occ(CC(=O)Nc3ccc(S(N)(=O)=O)cc3)c2c1	none (no result: Pf growth 48h, HCV inh, Pf growth 96h, SARS PLpro yeast)
S=c1[nH]nc(-c2cccc(Cl)c2)n1/N=C/c1ccco1	Sm TGR block 40µM (no result: HCMV antiviral)
CCC1(O)CC2CN(CCc3c([nH]c4ccccc34)C(C(=O)OC)(c3cc4c(cc3OC)N(C=O)C3C(O)(C(=O)OC)C(OC(C)=O)C5(CC)C=CCN6CCC43C65)C2)C1 (stereo not drawn)	HCMV antiviral -88 (no result: Sm TGR block, Pf growth 48h, Pf growth 96h, SARS PLpro yeast)
O=C(C1CCN(Cc2cc(Cl)ccc2O)CC1)N1CCN(Cc2ccccc2)CC1	Pf growth 48h inconclusive, HCV inh inconclusive
Cc1ccc(S(=O)(=O)N2CCOCC2)cc1NC(=O)COc1ccccc1Cc1ccccc1	HCMV antiviral inconclusive, HCV inh 13µM (no result: Sm TGR block, Pf growth 48h, Pf growth 96h)
COc1ccc(S(=O)(=O)c2c(Nc3c(C)cccc3C)sc(C(=O)c3ccc4c(c3)OCO4)c2N)cc1	HCMV antiviral -87.4 (no result: Pf growth 48h, HCV inh, Pf growth 96h, SARS PLpro yeast)
O=C(COC(=O)/C=C/c1cccc(Br)c1)NC1CCCC1	HCMV antiviral -100.3 (no result: Sm TGR block, Pf growth 48h, Pf growth 96h)
O=C(CCc1ccccc1)NNC(=S)NC(=O)c1ccc(Cl)cc1	HCV inh inconclusive (no result: Pf growth 96h)
CN(Cc1cnn(C)c1)Cc1nc(-c2ccc(Cl)cc2)no1	Pf growth 96h 9.28µM
CCS(=O)(=O)N1CCC2(CC1)OCCN2S(=O)(=O)c1ccc(C)cc1	none
CCOC(=O)CSC1=Nc2ccccc2C2=NC(CC(=O)NCc3ccc4c(c3)OCO4)C(=O)N12 (stereo not drawn)	Pf growth 48h 4.15µM
Cc1ccc(S(=O)(=O)N2CCC3(CC2)OCCN3S(=O)(=O)c2c(C)cc(C)cc2C)cc1	Pf growth 48h 10.4µM, HCV inh 10µM, Pf growth 96h inconclusive
COc1ccc(OC)c(C2=NS(=O)(=O)N(C)C(C(=O)Nc3ccc(F)cc3F)=C2)c1	Pf growth 48h inconclusive, HCV inh 14.1µM, Pf growth 96h inconclusive
CCCC(c1nnnn1C(C)(C)CC)N(Cc1ccco1)Cc1cc2ccc(OC)cc2[nH]c1=O (stereo not drawn)	Sm TGR block inconclusive, HCV inh inconclusive
COc1cccc(C(=O)C2CCCN(C(=O)CCc3scnc3C)C2)c1 (stereo not drawn)	Pf growth 96h inconclusive
O=S(=O)(Nc1ncccn1)c1ccc(NC(=S)Nc2ccc(Cl)cc2)cc1	HCMV antiviral -63.8, Sm TGR block inconclusive, Pf growth 48h inconclusive
Oc1ccccc1/C=N/Nc1cc(N2CCCC2)nc(N2CCCC2)n1	Pf growth 48h 2.08µM, HCV inh inconclusive
CCOc1ccc(NC(=O)C2(c3ccc(OC)c(OC)c3)CCCC2)cc1	Pf growth 48h inconclusive, Pf growth 96h 1.65µM
O=C1CC(c2ccco2)CC2=C1C=Nc1ccccc1N2 (stereo not drawn)	HCMV antiviral inconclusive, Sm TGR block 39.8µM (no result: Pf growth 96h)
Cc1nc2ccc(NC(=O)c3cccs3)cc2c(=O)n1Cc1ccc(Cl)cc1	HCMV antiviral -98, Pf growth 48h inconclusive, HCV inh inconclusive, Pf growth 96h 3.3µM
Cc1ccc2occ(CC(=O)Nc3ccc(Cl)c(C(F)(F)F)c3)c2c1	HCMV antiviral -77.7 (no result: Pf growth 48h, HCV inh, Pf growth 96h, SARS PLpro yeast)
COc1ccc(C2(C(=O)NC(C)C)CCCC2)cc1OC	none (no result: Pf growth 96h)
CCOC(=O)N1CCN(C(=O)Cc2ccc(Cl)cc2)CC1	none
Cc1ccccc1CNC(=O)COc1ccccc1	Pf growth 96h inconclusive
N#C/C(=C\c1cccc(O)c1)C(=O)Nc1ccc2c(c1)OCCO2	Pf growth 48h inconclusive
Cn1c(=O)n(C)c2cc(NC(=O)c3ccc(F)cc3)ccc21	HCMV antiviral inconclusive
COc1ccc2c(c1)C1(C)CC(C)(C)N2C(=O)N1c1ccccc1 (stereo not drawn)	Pf growth 48h inconclusive, Pf growth 96h 10.4µM
Nc1ccc(S(=O)(=O)Nc2nccc(/C=C/c3cccc(Br)c3)n2)cc1	HCMV antiviral -73.3
CCOC(=O)c1c(C)[nH]c(C(=O)N2CCN(c3ccc(OC)cc3)CC2)c1C	none
CC1Cc2ccccc2N1CC(=O)NCc1ccccc1Cl (stereo not drawn)	HCV inh inconclusive
Cc1ccc(-n2ncc(C#N)c2/N=C/N2CCN(C)CC2)cc1	none (no result: Pf growth 96h)
O=C(c1ccc(C(F)(F)F)cc1)C1CCCN(C(=O)CN2C(=O)CSC2=O)C1 (stereo not drawn)	none
Cc1onc(-c2ccccc2)c1CNC(=O)Nc1ccc(F)cc1F	Pf growth 48h inconclusive, HCV inh inconclusive, Pf growth 96h inconclusive
CNC(=O)NC(=O)COC(=O)c1cccc(S(=O)(=O)N2CC3(C)CC2CC(C)(C)C3)c1 (stereo not drawn)	Pf growth 48h inconclusive, HCV inh inconclusive

Screening results as filed in PubChem BioAssay.
